What follows are sequences tested on PPARg homodimer (NR concentration 180 nM) (assay: PBM binding z-score (relative to random genomic background probes); higher = stronger binding; sequences stand for … in GC…GCGATTGACAGCGTAGAATGAAGG).
How it was run: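 Binding z-scores were set against random background probes. The data came from custom Agilent 4×180K protein-binding microarrays carrying double-stranded probes with 34-nt variable regions, incubated 1 h with ligand-free nuclear receptor dimers. Partner-specific antibodies detected binding, and scanned fluorescence was regression-normalized.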

Sequence	PBM binding z-score
CGTCCAAGGTCGTAGGAGGTCAGTGAAGACAGAT	2.21
TCTGCTAGGTCAACGATGATCAGCTAATCTGCTA	0.451
TCAAATAGGTAAAGGTGAAAGTCGAACGATATGA	2.04
TCTATTAGTTGATTAGGGCAACTGAAACAGCGGA	-0.0911
AGAATGAGGTAATACGTAGATCAGGGAAGAAAGT	-0.201
ACTATTAGTTGACTTAGGACAACCGATACGACGC	1.07
AGTCAAAGTTCAGGACGAAGTAACGTAAAGCACG	1.46
TCTTGTAGATCAAGGGTTAAGAAAGCCGAAGCCT	1.12
CGAACTAGGTCGGAACAGGACAGTGAAGGATGAT	-0.2
AGAACGAGGGCAATAAGTTGATAGCACGGGTGGC	0.0949
AGAACGATGGCACGCTGAGTTGATAGCAGAGTAG	0.102
GATACAGGGTCAGCTAGAGGACAGAGTATGGAAA	2.5
TCATATAGGTAAATGCTAGGTGAAAGTGCGATCT	1.41
GCTAGTTGGTCAGTAAAAGGTCAGACACCGGTCG	3.21
AGAATGAGGTTACCAAACATCAGGGAAACGCTTG	0.76
ACTCGGAAGACAAAGGTCAGAGCTACGCCAGTGA	2.44
ACAGACAGGTTAGTGAAGGTAACTCAGCTGGACG	0.573
TCTATTAGTTGACTAGGGCAACCGAAACAGCGGA	1
ACTAGCAGGCCAAGTTTGGGTCACTTAAACAAAG	0.336
CCTACTGGGCCACGAAAGCTCATTGATTCAGTGA	-0.477

Sequence	PBM binding z-score
ACTAGCAGGCCAGGTTTGGGTCACTCAAACAAAG	0.235
TAGCCTACGTCAGATCGGGCCAGTATACGCTATA	-1.51
TAGCCTAGGTCATTCAGGGGCCAGTTTAGAAAGC	0.877
CTCGAAAGGTCGTGCTCACGTGAGTATACCAAAC	1.35
GCTCGGAGGACAAGGTCAGAGCATTGTCCGTAGA	0.964
TAGCCTAGGTCAGATCGGGCAAGTATACGCTATA	-0.0891
CAAACTAGGTCAAGGTCATAGTCGGTTTGTGCCA	4.4
TTACCAAGGTGAAGGTCCTTGATCCCTCTGTAGA	-0.00432
CGAACGAGGGCATGAGTTGACAGCAAATGCCGAT	0.454
ATCGAAAGGTCGAACGTGAGTATACCCACCCGAA	1.65
TCTGCTAGGTCAGCTGGTCAGCTAACGAGCTGCC	0.0537
GATACAGGGTCAGCCAGAGGCCAGAGTATGGAAA	2.32
GCTATTAGTTGAAAGGGCAACCCAATGATTCTCG	1.44
GCGACTGGGGCATCAGCAGTTTACCATAACTTAA	0.458
ATATGAAGGTTACATCCGGGTCATTCAGGCTATG	3.27
CGTCAAAGATCAACTAAGGTAACGTAAAGCACGC	0.91
AGATTGAGGTTAAGATCAGGGAAACAGAATACAT	1.06
GATACAGGGTCAAGGCCAGCGTACGCGTATTGAT	2.29
AGTACGAGGGCACGCTGAGTTGATAGCAGAGTAG	0.0101
TGAATGAGGTTAAAGATCCGGGAACGTGGCGTCG	0.436

Reference: the supplement of paper PMC6555819
